NTR1 ag: agonists of human neurotensin receptor NTR1; P30989; NTR1-U2OS beta-arrestin-GFP spot imaging, agonist mode; activation, % at 20 µM; hit rate 0.17% among 330,000;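 active means activation at or above 40% of the spot to cytoplasm intensity ratio, with at least 20 cells analyzed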;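 further: 0% = DMSO without peptide and 100% = 100 nM NTR1 peptide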
Target sequence (P30989 whole entry, looked up): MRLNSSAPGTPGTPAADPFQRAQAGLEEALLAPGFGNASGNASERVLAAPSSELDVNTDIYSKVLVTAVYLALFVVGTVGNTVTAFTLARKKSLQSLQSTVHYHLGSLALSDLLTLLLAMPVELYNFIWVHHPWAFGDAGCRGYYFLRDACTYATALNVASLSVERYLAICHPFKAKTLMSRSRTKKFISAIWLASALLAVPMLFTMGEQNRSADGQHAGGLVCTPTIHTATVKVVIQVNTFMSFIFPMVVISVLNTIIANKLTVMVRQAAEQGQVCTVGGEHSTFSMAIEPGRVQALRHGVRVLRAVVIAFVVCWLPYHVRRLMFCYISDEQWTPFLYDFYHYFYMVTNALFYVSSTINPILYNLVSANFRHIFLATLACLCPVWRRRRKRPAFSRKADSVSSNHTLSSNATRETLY
A3A deaminase: blocks human APOBEC3A ssDNA deamination; recombinant A3A, FAM/TAMRA ssDNA deamination fluorescence; inhibition, % at 20 µM; hit rate 0.41% among 330,000;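 active means at least 40% inhibition at 20 µM here, with at most 30% in a related deaminase screen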;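 further: plate controls were A3A with DMSO for no effect and wells lacking A3A enzyme for full effect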
Target sequence (P31941 whole entry, looked up): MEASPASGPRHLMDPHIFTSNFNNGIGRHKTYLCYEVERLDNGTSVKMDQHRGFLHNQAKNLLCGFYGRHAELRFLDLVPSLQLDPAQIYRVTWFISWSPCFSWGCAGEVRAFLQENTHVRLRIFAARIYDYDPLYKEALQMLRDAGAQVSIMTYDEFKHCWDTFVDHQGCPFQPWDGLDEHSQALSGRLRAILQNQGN
A3G deaminase: APOBEC3G (human) deaminase inhibition | inhibition, % at 20 µM | hit rate 0.28% among 330,000 | recombinant A3G, ssDNA deamination FAM/TAMRA fluorescence;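 active means inhibition of at least 40% at 20 µM, with no more than 30% in the related APOBEC3A deaminase screen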;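 further: plate controls were DMSO wells with A3G for no effect and wells lacking A3G enzyme for full effect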
AHR activator: human AHR activation; P35869; AHR-responsive luciferase reporter cells, luminescence; activation, % at 5 µM; hit rate 2.5% among 320,000; AID 2796; in the data active means activation above about 47%;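 further: 0% = vehicle wells and 100% = reference agonist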
Active calls of the source: *; x = not tested or not shown. Hits are enriched below; roughly 3.2% of the tested compounds scored in any of these assays.

SMILES | NTR1 ag | A3A deaminase | A3G deaminase | AHR activator
C=CCNC(=S)N1CCN(C2CCCCC2)CC1 | -0.8 | 5.8 | 1.0 | -0.7
Cc1ccc(S(=O)(=O)N(C)CC(=O)OCC(=O)NC(c2ccccc2)c2ccccc2)cc1 | -0.6 | -3.3 | -8.4 | 1.0
Cc1ccccc1Cn1ccc(NC(=O)c2cnn3c(C(F)(F)F)cc(-c4ccco4)nc23)n1 | 10.0 | -3.9 | -4.2 | 47.9*
N#Cc1ccccc1OCC(=O)NC(=O)NCc1ccco1 | -1.1 | 3.6 | -0.9 | 12.3
Cc1ccc(-n2cc3c(=O)n(C)c(=O)n(C)c3c2)cc1C | -0.5 | 4.7 | 4.1 | 8.5
COC(=O)c1c(/N=C/N(C)C)sc2c1CCN(c1ncc(C(F)(F)F)cc1Cl)C2 | 0.5 | 2.1 | -4.3 | 71.9*
O=C(CNc1ccccc1)N/N=C/c1ccc2c(c1)OCO2 | 0.4 | -3.6 | -2.1 | 52.7*
CC(=O)C1=C(C)NC(SCC(=O)c2ccc(Cl)cc2Cl)=C(C#N)C1c1ccco1 (stereo not drawn) | 18.7 | 0.9 | 7.0 | 106.6*
CC(=O)OC1CC2(C)/C(=N\O)CCC2C2CCc3cc(O)ccc3C12 (stereo not drawn) | 2.6 | -1.7 | -7.2 | x
Cc1ccc(CN2C3CCCC2CC(NC(=O)c2ccc(C)cc2)C3)cc1 (stereo not drawn) | 0.0 | 0.1 | -6.4 | -0.4
CCn1cc(C2=NC(CCSC)CO2)c2ccccc21 (stereo not drawn) | 3.2 | -0.3 | -0.5 | 11.1
CCn1ccc2cc(OC)ccc2c1=S | -1.3 | -3.2 | -0.5 | 8.2
COc1cc(NS(=O)(=O)c2ccc(NC(=O)/C=C/c3ccc([N+](=O)[O-])cc3)cc2)ncn1 | -0.4 | -0.2 | 8.4 | -0.3
Cn1c(CC(=O)Nc2ccccc2)c(Sc2ccccc2)c2ccccc21 | 1.1 | 1.4 | -6.9 | 16.4
COC(=O)N/N=C/c1cn(CCOc2ccccc2OC)c2ccccc12 | -1.2 | -2.9 | -4.5 | 60.2*
COc1ccc(NC(=O)CCC(=O)c2cccs2)cc1Cl | -0.6 | -2.4 | -6.4 | -1.2
CC(=O)Nc1cccc(-c2csc(Nc3cc(C)ccn3)n2)c1 | 9.9 | -5.6 | -4.3 | 109.2*
Cc1ccc(NC(=O)CCn2c(=S)oc3ccccc32)cc1F | -0.1 | 4.9 | 5.1 | 0.4
Cc1c(-c2cc(Br)ccc2O)nc2cc3c(cc2c1C)OCO3 | 4.1 | -0.9 | -7.1 | 62.7*
C(=N\Nc1nc(-c2ccccc2)cs1)/c1ccncc1 | 8.0 | -0.4 | -8.1 | 60.5*
CCn1nc(C)c(/C=N/NC(=S)Nc2ccc(Cl)cc2Cl)c1C | 4.4 | -1.2 | -4.8 | 52.8*
CCCn1c2ccc(/C(C)=N\O)cc2c2cc(/C(C)=N/O)ccc21 | 17.3 | -1.4 | -3.0 | 48.0*
C(=N\Nc1nc(-c2ccccc2)cs1)/c1cccs1 | 0.6 | -5.2 | -8.6 | 60.3*
CN1CCN(C2=C(Cl)C(=O)N(CCc3ccccc3)C2=O)CC1 | 0.3 | 0.9 | -5.1 | 0.6
Fc1ccccc1/C=N/Nc1ncnc2ccccc12 | 1.2 | -1.8 | -6.3 | 30.7
SMILES | NTR1 ag | A3A deaminase | A3G deaminase | AHR activator
C=CCc1c(C)nc(C)nc1N/N=C/c1ccccc1 | 0.2 | 1.6 | -2.1 | 65.7*
CC(C)(C)CC(=O)Nc1nnc(SCC(=O)N2CCCCC2)s1 | 0.1 | -1.5 | 0.9 | 0.2
Cc1ccc2c(c1)/C(=C/c1ccccc1F)C(=O)N2 | 0.5 | -2.8 | -6.3 | 68.0*
OC(CNCCc1ccc(C(F)(F)F)cc1)COC(c1ccccc1)c1ccccc1 (stereo not drawn) | 66.2* | -0.6 | -6.5 | 5.2
O=C(O)C(=O)/C(=C\c1ccccc1)c1ccc2ccccc2n1 | 2.1 | -3.2 | -3.8 | 47.6*
Brc1ccc(Oc2nsnc2N2CCOCC2)cc1 | 1.2 | -1.0 | -3.5 | 55.9*
Cc1nc2ccccc2n1CCN1CCOCC1 | 0.4 | -1.1 | -5.3 | 72.5*
O=C(CN1CCN(c2ccc(O)cc2)CC1)Nc1ccccc1C(=O)NCCc1ccccc1 | 5.3 | -5.1 | 15.7 | 74.4*
O=c1c2ccccc2nc(/C=C/c2ccc(O)cc2)n1CCc1ccccc1 | 37.5 | -3.3 | -8.2 | 72.2*
CC1CCN(c2ccc(NC(=O)c3ccc([N+](=O)[O-])o3)cc2)CC1 | 41.7* | -3.0 | -11.6 | -0.1
Cc1cc(/C=N/n2c(COc3ccccc3C)nc3ccccc3c2=O)c(O)c([N+](=O)[O-])c1 | 3.0 | 1.8 | 0.4 | 13.1
O=C(Nc1cc(Cl)ccc1N1CCOCC1)c1ccc(=O)[nH]c1 | 2.3 | -4.0 | -5.7 | 0.1
c1cncc(-c2csc(-c3cccnc3)n2)c1 | -0.4 | -1.6 | -6.7 | -3.0
Cn1cc(/C=N/NC(=O)COc2ccccc2[N+](=O)[O-])c2ccccc21 | -0.4 | 0.2 | -6.1 | 58.4*
COc1ccc(C)cc1NC(=O)c1nn(C)c(C(=O)Nc2cc(C)ccc2OC)c1[N+](=O)[O-] | 2.5 | -6.5 | -6.9 | 2.1
O=C(CCl)Nc1c(C(=O)Nc2ccc3c(c2)OCCO3)oc2ccccc12 | 6.6 | -3.7 | -7.3 | 22.7
O=C1C2C3C=CC(C3)C2C(=O)N1Nc1c(Cl)cc(Cl)cc1Cl (stereo not drawn) | -1.3 | 1.0 | -2.8 | -0.8
CC1CCCN(C2(O)C(=O)Nc3ccc([N+](=O)[O-])cc32)C1 (stereo not drawn) | -0.3 | -4.5 | -9.8 | 0.2
COc1ccccc1NC(=O)c1cccnc1 | -0.5 | 0.1 | -2.0 | 67.8*
COc1ccc(N2C(=O)c3ccc(C(=O)Nc4ccc(NC(C)=O)cc4)cc3C2=O)cc1 | 1.4 | -2.8 | -9.3 | 2.1
CC(OC(=O)c1ccc2c(=O)n3c(nc2c1)CCC3)C(=O)NC1CCCCC1C (stereo not drawn) | 1.4 | 3.1 | -5.4 | -1.0
O=C(c1ccccc1F)N1CCCc2ccccc21 | -1.0 | -1.9 | -6.8 | 1.5
C#CCSc1nnc(-c2c[nH]c3ccccc23)n1C | -0.9 | -4.1 | -12.0 | 48.8*
C/C(=N\Nc1ccc(Cl)c(Cl)c1)c1ccc(-n2ccnc2)cc1 | 7.7 | -5.4 | -7.8 | 22.6
O=C(O)CCn1c2ccccc2c2nc3ccccc3nc21 | 1.0 | 1.3 | 0.9 | 60.0*
SMILES | NTR1 ag | A3A deaminase | A3G deaminase | AHR activator
O=c1c2c(nc3c(-c4ccc(Cl)cc4)c[nH]n13)CCCC2 | 1.0 | -2.1 | -1.6 | 66.7*
CC(C)N1CCc2c(sc(NC(=O)c3ccc4ccccc4c3)c2C(N)=O)C1 | 0.6 | -9.9 | -11.1 | 6.3
O=[N+]([O-])c1cc(/C=N/n2c(-c3cccnc3)n[nH]c2=S)ccc1Cl | 3.2 | 2.7 | 37.5 | 12.8
COc1ccccc1CC(=O)Nc1ccc2c(c1)C(=O)NC2=O | 1.0 | 1.3 | -5.4 | -4.8
Cc1ccc(Nc2nc(C(=O)NCc3ccco3)cs2)cc1 | -2.0 | -1.5 | -5.5 | 52.4*
COC(=O)c1[nH]c2cc(OC)c(OC)cc2c1NC(=O)Oc1ccccc1 | -0.3 | 1.4 | 6.2 | -0.2
Fc1cccc(Cl)c1Cn1nnc2c(NCc3ccncc3)ncnc21 | -1.8 | -2.2 | -4.9 | 19.9
O=C(O)C(=O)/C(=C\c1cccc2ccccc12)c1ccc2ccccc2n1 | 0.0 | -1.0 | 0.1 | 28.6
Cc1cc([N+](=O)[O-])ccc1NC(=O)c1cncc(Br)c1 | 2.5 | -1.6 | -7.0 | 0.8
O=c1oc2ccccc2cc1-c1cn2ccccc2n1 | -2.0 | -0.4 | -6.3 | 76.2*

Assay outcomes as filed in PubChem.
